# LDHA inh: qHTS assay for inhibitors of human lactate dehydrogenase | L-lactate dehydrogenase A chain (Homo sapiens), P00338 | purified LDHA, NADH/diaphorase-resazurin fluorescence; active compounds read low | activity change, % (values are at about 110 or 230 µM) | 0.15% of 480,000 active; in the data active means activity change below about -30%; inconclusive means mostly about -25% to -30%;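 further: plate controls were DMSO wells for no effect and wells without enzyme for full effect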
#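 Resorufin fluorescence (ex540/em590), read at 0 and 20 min after diaphorase/resazurin addition, reports the NADH left after a 5 min room-temperature reaction of 2 nM human LDH5 with 0.06 mM NADH and 0.2 mM pyruvate.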
# p53 reactivator: qHTS assay for re-activators of p53 using a Luc reporter. H1299 p53-A138V BP100-luciferase reporter, luminescence, 24 h. Potency, µM (top dose mostly 92.2 µM), inactives show top-dose activity change, positive = activation, actives largely listed as activators. 0.063% of 320,000 active. AID 504706, 2011; further: potency means the concentration at half of the fitted maximal effect; % of control where 0% means no effect; nearly all actives have a fitted effect of over 45% in size
#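 H1299 (p53-null), stable ts p53-A138V + BP100-Luc; 1000 cells/well, Opti-MEM/10% FBS; cpd 4 pt, 1:5; 24 h, 37 deg C, 5% CO2; detection reagent 10 min RT; luminescence.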
# ClpP mod: qHTS Assay for Activators of ClpP; ATP-dependent Clp protease proteolytic subunit (Bacillus subtilis (strain 168)), P80244; purified B. subtilis ClpP, FRET peptide cleavage, 20 min; Potency, µM (doses to about 57.5 µM), for the others: top-dose activity change, negative = active; 1.9% of 340,000 active; active means well fitted falling curve with a large enough effect; inconclusive means small, poorly fitted or top-dose-only effect; inactive means no such curve, though single readings can be large or run the other way; further: potency means the concentration at half of the fitted maximal effect; the source files actives as falling curves though it sought activators and does not explain the sign; nearly all actives have a fitted effect of over 65% in size
# Target sequence (P80244 whole entry, looked up): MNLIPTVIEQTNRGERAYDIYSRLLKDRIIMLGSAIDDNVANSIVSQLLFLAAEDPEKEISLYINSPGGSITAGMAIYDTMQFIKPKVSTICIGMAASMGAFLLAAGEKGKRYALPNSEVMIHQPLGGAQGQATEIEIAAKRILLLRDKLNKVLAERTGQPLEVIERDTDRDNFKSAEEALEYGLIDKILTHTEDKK
#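 ClpP 10 microg/mL final, pH 8 Tris/KCl buffer with BSA, glycerol, Tween-20; compound pinned in; FRET-FV substrate; RT 20 min; Ex320/Em430; ΔFRET vs ADEP 5.8 microM, DMSO, no enzyme.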
# GLP1R ag: qHTS of GLP-1 Receptor Agonists; HEK293 GLP-1R CRE-luciferase, luminescence, 4-6 h; cells express a hypersensitive GLP-1R form; Potency, µM (top dose mostly 45.6 µM), for inactives: top-dose activation, actives largely listed as activators; 0.007% of 380,000 active; further: potency means the concentration at half of the fitted maximal effect; % of control where 0% means no effect
# Target sequence (P43220 whole entry, looked up): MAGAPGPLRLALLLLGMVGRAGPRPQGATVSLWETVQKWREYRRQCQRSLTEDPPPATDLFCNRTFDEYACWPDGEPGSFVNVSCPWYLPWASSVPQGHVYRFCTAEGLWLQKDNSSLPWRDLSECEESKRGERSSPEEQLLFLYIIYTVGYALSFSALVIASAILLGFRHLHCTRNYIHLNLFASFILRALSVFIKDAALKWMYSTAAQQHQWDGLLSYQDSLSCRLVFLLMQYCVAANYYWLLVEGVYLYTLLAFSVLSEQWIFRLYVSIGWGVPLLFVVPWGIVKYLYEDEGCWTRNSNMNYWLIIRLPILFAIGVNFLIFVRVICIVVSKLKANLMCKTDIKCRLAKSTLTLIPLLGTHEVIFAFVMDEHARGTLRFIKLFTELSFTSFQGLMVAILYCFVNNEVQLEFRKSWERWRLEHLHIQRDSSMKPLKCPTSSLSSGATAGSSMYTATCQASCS
# GLP1R cytotox: qHTS of GLP-1 Receptor Inverse Agonists: Cytotox Screen; HEK293 cAMP-luciferase reporter cells, luminescence, 24 h; 0.13% of 410,000 active; Potency, µM (series often up to 38.3 µM), for inactives: top-dose activity change, negative = inhibition, hits mostly inhibitors; AID 624418, 2012;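 further: loss of luciferase light is scored as toxicity; potency means the concentration at half of the fitted maximal effect; on the % scale 0 is the no-effect control and ±100 the full control effect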
#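 Quantitative HTS format, 1536 wells, 200 cells/uL seeded. Compounds: 23 nL, 24 h, 37 °C. Detection: luciferase reagent, luminescence at 12 min RT; decreased signal taken as cytotoxic.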
# GLP-1R inv ag: qHTS of GLP-1 Receptor Inverse Agonists (Inhibition Mode); Glucagon-like peptide 1 receptor (Homo sapiens), P43220; HEK293 GLP-1R CRE-luciferase, luminescence, 24 h; GLP-1R form is constitutively active; Potency, µM (highest dose often 38.3 µM), for the others: at the highest dose activity change, negative = inhibition, most hits filed as inhibitors; 1.6% of 410,000 active; AID 624417, 2012; further: potency means the concentration at half of the fitted maximal effect; on the % scale 0 is the no-effect control and ±100 the full control effect; nearly all actives have a fitted effect of over 55% in size
#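 Readout was luciferase luminescence, measured 12 min after detection reagent at room temperature. Beforehand, GLP-1R reporter HEK293 cells had sat 12 h, then received compounds for 24 hr at 37 deg C.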
# * = called active by the depositor; i = inactive; ? = inconclusive; / = not tested or not shown. Rows were chosen to be rich in hits. Some 2.9% of all compounds tested hit in one or more screens of this group. Unless noted, the call rests on the fitted dose curve; in most records, active means well fitted curve in the direction sought with a large enough effect; inconclusive means small, poorly fitted or top-dose-only effect, or another doubt; inactive means no such curve, though single readings can be large; an effect the other way counts as inactive or inconclusive.
SMILES,LDHA inh,p53 reactivator,ClpP mod,GLP1R ag,GLP1R cytotox,GLP-1R inv ag
O=c1oc2c3c4c(cc2c2c1CCC2)OCCN4CCC3,8,-8%,18µM*,4%,i,57%
O=C(NCc1ccccc1CN1CCCC1)c1ccc(-n2cccn2)cc1,-3,/,/,/,/,/
Cn1c(=S)[nH]c2sc3c(c2c1=O)CCC(C(C)(C)C)C3 (centres undefined),/,20µM*,/,/,/,/
O=C(Nc1ccon1)C1CCN(S(=O)(=O)c2cccs2)CC1,-4,-5%,25µM*,2%,57%,35%
CCn1c(CC(=O)Nc2cccc(OC)c2)nnc1SCC(=O)N1CCN(c2ccccc2)CC1,0,-11%,-3%,4%,0%,-4%
CCCCNc1nc(-c2ccccc2)c(C(=O)OCC)cc1C#N,6,4%,?,1%,-15%,?
Nc1sc(Cc2ccccc2)cc1C(=O)c1c(-c2ccccc2)[nH]c2ccccc12,-5,/,-8%,/,?,5.6µM*
Cc1cc(NC(=O)CSc2ccc(-c3nc4cc(C)c(C)cc4[nH]3)cn2)no1,10,?,?,-11%,8%,50%
C[C@@H]1Cc2c(O)c(O)cc(O)c2C(=O)O1,24,6%,-4%,-3%,3%,5%
O=C(OCc1ccccc1)N1CCC2CC1c1cc(-c3cc4ccccc4o3)ccc12 (centres undefined),-33*,/,4%,-1%,-2%,6%
Cc1cccc(N2CCN(C(=O)Cn3ncc4c3-c3cc(C)ccc3OC4)CC2C)c1 (centres undefined),3,/,0%,/,-12%,11µM*
CC[C@@H](C)CN1C(=O)N[C@@H](c2ccccc2)C(C(C)=O)=C1C,2,/,-4%,17%,23%,10%
COc1cccc(NC(=O)CN(C)C(=O)CNC(=O)c2ccc(C)cc2)c1,-1,/,/,/,/,/
Cc1ccccc1-c1nnc(SCC(=O)N(C)c2ccccc2)o1,-1,/,-1%,/,4%,0%
Cc1nn(CC(=O)N(C)C2CCS(=O)(=O)C2)c(C)c1[N+](=O)[O-] (centres undefined),-4,16%,1%,-8%,-9%,-3%
COc1ccccc1N1CCN(CCNC(=O)Nc2cccc(C)c2C)CC1,-3,-15%,32µM*,-8%,-14%,3.2µM*
COC(=O)c1cc(NS(=O)(=O)c2ccc(OC)c(OC)c2)ccc1Cl,10,-8%,4%,14%,-9%,8%
COc1ccc(CNC(=O)C2CCCN(S(=O)(=O)c3ccc(-n4cnnn4)cc3)C2)cc1 (centres undefined),-8,9%,/,5%,1%,3%
COc1ccccc1N1CCN(CCN2C(=O)C3CCCCN3C2=O)CC1 (centres undefined),-3,-8%,32µM*,-3%,-2%,3%
CCn1c(SCC(=O)Nc2ccc(NC(=O)c3ccco3)c(OC)c2)nc2ccccc2c1=O,-5,0%,28µM*,-11%,-7%,17%
CCCCCCNc1cc2n(c(=O)n1)CCc1cc(OC)c(OC)cc1-2,0,-2%,16µM*,?,-7%,0%
CCN(CC)S(=O)(=O)c1ccc(Cl)c(NC(=O)COc2ccc3c(C)cc(=O)oc3c2)c1,-11,-12%,-16%,-3%,7%,10%
CC(=O)N/C(=C\c1ccc2c(c1)OCO2)C(=O)NC(C(=O)O)c1ccccc1 (centres undefined),-3,3%,/,5%,1%,-1%
Cc1ccccc1-c1cc2nc(C)c(C)c(=O)n2[nH]1,-8,26%,29%,0%,5%,25%
O=C(Nc1ccc2nc(SCC(=O)N3CCCc4ccccc43)sc2c1)c1ccccc1,-10,/,14µM*,/,-7%,?
SMILES,LDHA inh,p53 reactivator,ClpP mod,GLP1R ag,GLP1R cytotox,GLP-1R inv ag
COc1ccccc1-c1nnc2sc(-c3ccc(N(C)C)cc3)nn12,14,16%,25µM*,25%,?,-20%
CN(C)c1ccc(-c2nn3c(-c4ccccc4Cl)nnc3s2)cc1,8,0%,16µM*,-2%,-33%,?
O=C(/C(C=Nc1cccc(Cl)c1)=C(/O)c1ccco1)C(F)(F)F,9,/,/,/,/,/
COc1cc(/C=C2/C=Cc3ccccc32)ccc1N(C)C,7,/,3%,/,/,/
CCCCN(C)C(=O)CCC(=O)Nc1ccc2nc(N3CCOCC3)cc(C)c2c1,12,?,7.9µM*,29%,11%,5%
CC1(C)CC(NS(=O)(=O)c2ccc(C(C)(C)C)cc2)CC(C)(C)N1,-5,/,/,3%,-14%,3.5µM*
O=C(OCc1ccccc1)N1CCC2CC1c1cc(NCCc3ccccc3)ccc12 (centres undefined),-4,/,-15%,-4%,22%,11µM*
c1ccc(-c2cnc(-c3cccnc3)o2)cc1,-9,25µM*,?,?,0%,131%
CSc1ccc2c(c1)C(N1CCN(C)CC1)Cc1ccc(F)cc1S2 (centres undefined),2,/,-2%,-2%,?,?
Cc1nc(-c2ccccc2)sc1C(=O)O,-5,-2%,/,5%,11%,13%
COCCn1c(C)cc(C(=O)CSc2nc3ccccc3s2)c1C,-3,/,-17%,-7%,-15%,?
CC(C)(C)CN1CCC(Oc2cccc(C(=O)N3CCNC(=O)C3(C)C)c2)CC1,-2,3%,-1%,0%,8%,8%
CC(=O)N(CC(=O)O)c1ccccc1,-5,0%,18µM*,-5%,-5%,2%
CNC[C@H]1Oc2cc(Br)ccc2S(=O)(=O)N([C@@H](C)CO)C[C@@H]1C,3,/,3%,-5%,-2%,9%
COc1ccc(OC)c(-c2nnc3n2N=C(c2ccc(OC)c(OC)c2)CS3)c1,0,3%,/,2.2µM*,/,/
OCC(O)C(O)CC1SCCS1 (centres undefined),-4,/,1%,-8%,-2%,15%
